These results are taken from PubChem BioAssay (NCI).

The structures appear in SMILES notation. This is part of a sample that, as a whole, favours compounds with a hit. Of some 83,000 tested, about 20% had one in any assay.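 Note: values are percent growth. 100 is the growth of untreated cells, values between 100 and 0 indicate rising inhibition; between -100 and 0 indicates cell death.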 A number with no mark means an inactive call. Active and inactive are the calls of the source.

In the experiment the test system is COLO 205 colon. Description: NCI-60 one-dose screen, 48 h (100 = growth as untreated, 0 = no growth, -100 = all killed). The following applies: 10 µM. The procedure: Cells are grown in 96 well plates and exposed to the test compound for 48 hours. Compounds are tested at a single concentration, which is 10^-5 M for most compounds. The reported endpoint is percent growth (GI% or GIPRCNT), where numbers from 0 - 100% represent growth inhibition, and numbers from -100% - 0 represent cell death. For example, a value of 40 represents 60% growth inhibition. A value of 0 means no net growth occurred over the course of the experiment. A value of -40 indicates 40% of cells at the beginning of the experiment died by the end of the experiment. A value of -100 means all cells are dead at the end of the experiment.
NCI-60 Human Tumor Cell Lines Screen was performed using the standard one-dose NCI protocol, which is described in more detail at https://dtp.cancer.gov/discovery_development/nci-60/default.htm.
Compounds with GIPRCNT values below 10 were considered active. Activity score was based on GIPRCNT using the following formula: […]
Score is 0 for GIPRCNT values of 100 or above, 50 for GIPRCNT values of 0, and 100 for GIPRCNT values of -100.
Consider `COc1cc2cc(C(=O)N3C[C@@H](CCl)c4c3cc(OC(=O)N3CCN(C)[C@@H]5CSSC[C@H]53)c3ccccc43)[nH]c2c(OC)c1OC`, for which the growth was -59.2% (active).
The figure for `COP(=O)(CC(F)(F)C(F)(F)F)OC` is -59.3% (active); for `O=C(/C=C/c1ccc(F)cc1)c1nc2ccccc2n1Cc1ccc(Br)cc1` it is -82.4% (active).
Turning to `CC12OOC(C)(OO1)C2CCC(=O)NCCNc1ccnc2cc(Cl)ccc12` (stereo not given), the growth is 73%.
The figure for `C=CCN=C([Se])NC(=O)c1ccc2c(c1)OCO2` is 122%; for `CC(=O)Oc1ccccc1C(=O)NC([Se])=NC1CCCCC1` it is 28.9%; for `O=C([Se]C1C=CCCC1)c1ccc(C(=O)[Se]C2C=CCCC2)s1` (stereo not given) it is -95.7% (active).
On to `CCOC(=O)C1=C(Nc2ccccc2)C(=O)OC12C(=O)Nc1ccccc12` (stereo not given), for which the growth is 119%.
As to `CCC[Se]C(=O)c1ccc(C(=O)[Se]CCC)s1`, the growth was -85.7% (active).
Under `O=C(/C=C/c1ccco1)c1nc2ccccc2n1Cc1ccc(F)cc1` stands 81.9%; under `COc1ccc2cc([C@H](C)C(=O)[Se]CCC#N)ccc2c1`, -71% (active).
As for `CC1=C(C=O)C2=C(C)C3(CC3)[C@@](C)(O)C(=O)C2=C1`, the growth is 30.4%.
Under `COC(=O)CCn1c(-c2ccc(-n3cc(-c4ccc(O[C@H]5O[C@@H]6OC7(C)CC[C@H]8[C@H](C)CC[C@@H]([C@H]5C)[C@@]68OO7)cc4)nn3)cc2)nc2ccccc21` stands -26.6% (active); under `CC[C@@]12CC(C(=O)OC)=C3Nc4cc5c(cc4[C@@]34CCN(C[C@H]3O[C@H]31)[C@@H]24)[C@@H]1[C@H](O5)[C@@H](O)[C@@]2(CC)CC(C(=O)OC)=C3Nc4cc(OC)ccc4[C@@]34CCN1[C@@H]24`, -59.1% (active); under `COC(=O)C[C@](O)(CCC(C)C)C(=O)O[C@@H]1C(OC)=C[C@]23CCCN2CCc2cc4c(cc2[C@H]13)OCO4`, -84.7% (active).
Under `COC(=O)C[C@](O)(CCCC(C)C)C(=O)O[C@H]1C(OC)=C[C@@]23CCCN2CCc2cc4c(cc2[C@@H]13)OCO4` stands -2.77% (active); under `COc1cc(OC)c(/C=C/C(=O)c2nc3ccccc3n2Cc2ccc(F)cc2)c(OC)c1`, 108%.
Under `CC[C@]12C=CCN3CC[C@@]4(c5ccc(OC)cc5N(C)[C@H]4[C@@](O)(C(=O)OC)[C@@H]1OC(=O)CCCC[P+](c1ccc(C)cc1)(c1ccc(C)cc1)c1ccc(C)cc1)[C@@H]32` stands -64.1% (active).
In the case of `C#CCCCN(CCNc1ccnc2cc(Cl)ccc12)C(=O)CCC(=O)O[C@@H]1O[C@@H]2OC3(C)CC[C@H]4[C@H](C)CC[C@@H]([C@H]1C)[C@@]24OO3`, the growth was 7.04% (active).
Under `CC[C@]12C=CCN3CC[C@@]4(c5ccc(OC)cc5N(C)[C@H]4[C@@](O)(C(=O)OC)[C@@H]1OC(=O)CCCC[P+](C1CCCCC1)(C1CCCCC1)C1CCCCC1)[C@@H]32` stands -76.6% (active); under `O=C(/C=C/c1ccc(Cl)cc1)c1nc2ccccc2n1Cc1ccc(Br)cc1`, 93.6%; under `CC[C@]12C=CCN3CC[C@@]4(c5ccc(OC)cc5N(C)[C@H]4[C@@](O)(C(=O)OC)[C@@H]1OC(=O)CCC[P+](c1ccc(F)cc1)(c1ccc(F)cc1)c1ccc(F)cc1)[C@@H]32`, -19% (active).
For the compound `CC1=C(COCCOC(=O)c2ccc(S(=O)(=O)F)cc2)C2=C(C)C3(CC3)[C@@](C)(O)C(=O)C2=C1`, the growth was -73% (active).
Turning to `COc1cc(OC)c(S(=O)(=O)N(CCCl)CCCl)cc1C(=O)/C=C/c1cc(OC)c(OC)c(OC)c1`, the growth was -89.8% (active).
Under `C[C@H]1[C@@H](CC(=O)N[C@@H](Cc2coc3ccccc23)B(O)O)O[C@@H]2OC3(C)CC[C@H]4[C@H](C)CC[C@@H]1[C@@]24OO3` stands -49.2% (active); under `C[C@H]1[C@H](OC(=O)CCC(=O)N(CCCc2cn(-c3ccc(C#N)cc3)nn2)CCNc2ccnc3cc(Cl)ccc23)O[C@@H]2OC3(C)CC[C@H]4[C@H](C)CC[C@@H]1[C@@]24OO3`, 14.5%; under `O=C(/C=C/c1ccccc1)c1nc2ccccc2n1Cc1ccc(Br)cc1`, -74.7% (active).
Regarding `C#CC[Se]C(=O)c1ccc(C(=O)[Se]CC#C)s1`, the growth is 86%.
The figure for `CN(C)CCc1cn(C2CCC2)c2cccc(O)c12` is 81.1%.
Under `O=C(NC([Se])=NC1CCCCC1)c1ccccc1` stands 49.2%; under `O=C(/C=C/c1cccc(Br)c1)c1nc2ccccc2n1Cc1ccc(F)cc1`, 79.3%; under `COc1cc2cc(C(=O)N3C[C@@H](CCl)c4c3cc(OC(=O)N3CCN(C)[C@@H]5CSSC[C@@H]53)c3ccccc43)[nH]c2c(OC)c1OC`, -55.6% (active).
Under `C[C@H]1[C@@H](Oc2ccc(-c3cn(-c4ccnc5cc(Cl)ccc45)nn3)cc2)O[C@@H]2OC3(C)CC[C@H]4[C@H](C)CC[C@@H]1[C@@]24OO3` stands -50% (active).
For the compound `C[C@H]1[C@H](OC(=O)CCC(=O)N(CCCc2cn(-c3ccc([N+](=O)[O-])cc3)nn2)CCNc2ccnc3cc(Cl)ccc23)O[C@@H]2OC3(C)CC[C@H]4[C@H](C)CC[C@@H]1[C@@]24OO3`, the growth is 20.1%.
Under `C[C@H]1[C@H](OC(=O)CCC(=O)Nc2cnccn2)O[C@@H]2OC3(C)CC[C@H]4[C@H](C)CC[C@@H]1[C@@]24OO3` stands 11.9%; under `COc1ccc(/C=C/C(=O)c2nc3ccccc3n2Cc2ccc(Br)cc2)cc1`, 91.4%; under `COC(=O)C[C@](O)(CCC(C)C)C(=O)O[C@H]1C(OC)=C[C@@]23CCCN2CCc2cc4c(cc2[C@@H]13)OCO4`, -55.4% (active).
With `CC[C@]12C=CCN3CC[C@@]4(c5ccc(OC)cc5N(C)[C@H]4[C@@](O)(C(=O)OC)[C@@H]1OC(=O)CCC[P+](c1ccc(C)cc1)(c1ccc(C)cc1)c1ccc(C)cc1)[C@@H]32`, the growth was -50.2% (active).
With `CCOP(=O)(OCC)C(NC(C)=O)C(=O)SCCN` (stereo not given), the growth was 128%.
Under `CC[C@]12C=CCN3CC[C@@]4(c5ccc(OC)cc5N(C)[C@H]4[C@@](O)(C(=O)OC)[C@@H]1OC(=O)CCC[P+](C1CCCCC1)(C1CCCCC1)C1CCCCC1)[C@@H]32` stands -63.6% (active).
